In PubChem BioAssay AID1845 (The Scripps Research Institute Molecular Screening Center, 2009) one finds inhibition data, which are given here for 22 compounds.

Among all 290,000 compounds or so, about 490 (0.17%) were called active. The sample holds actives, similar compounds and a random draw of the others, so the mix is not that of the screen. Cut-off read from the data, not from the text of the source: active = inhibition above about 37%; inactive = the rest.

A short description of this assay: DNA intercalator displacement agents – biochemical, FID fluorescence, artefact control for HCV NS3 helicase inhibitor project, primary screen (AID 1845).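 Note: 0% = vehicle and 100% = reference compound; higher means more ethidium bromide displaced from hairpin DNA.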 Conditions: DNA fluorescent intercalator displacement, at 7.9 µM, active compounds read high.
`Cc1ccc(S(=O)(=O)N(C)C)cc1NC(=O)C1Cc2ccccc2CN1C(=O)c1ccco1` (configuration not stated): the inhibition was -29.3% (inactive).
Take `O=C(/C=C/c1ccc([N+](=O)[O-])o1)NNC(=O)c1ccc(F)cc1`: the inhibition is -4.43% (inactive).
As to `CCOC(=O)C1(Cc2ccccc2C)CCCN(C(=O)c2ccc(COC)o2)C1` (configuration not stated), the inhibition was -43.4% (inactive).
Take `COc1ccc(OC)c(C(C)NC(=S)Nc2ccc(S(=O)(=O)Nc3ncccn3)cc2)c1` (configuration not stated): the inhibition is -59.4% (inactive).
With `CSc1ncc(C(=O)Nc2ccc(C)cc2C)c(C)n1`, the inhibition was -12.3% (inactive).
As for `CCn1c(=O)c(C(=O)NCc2ccc3c(c2)OCO3)c(O)c2ccccc21`, the inhibition is -4.83% (inactive).
To `CCN(C(=O)CN1C(=O)/C(=C/c2ccc(F)cc2)SC1=S)C1CCS(=O)(=O)C1` (configuration not stated) belongs -43.9% (inactive); to `Cc1ccc(C(=O)N/C(=C/c2ccc(-c3cccc([N+](=O)[O-])c3)o2)C(=O)NCCCN(C)C)cc1`, 41.5% (active).
With `C#CCOCCOCCOCCNc1nc(N2CCN(C(=O)[C@H](C(C)C)n3cc(CCO)nn3)CC2)nc(N2CCN(C(=O)[C@H](C(C)C)n3cc(CCO)nn3)CC2)n1` the figure was -49.9% (inactive); with `Cc1cc(C)c2nc(SCCC#N)nc(C)c2c1`, -17% (inactive); with `CN(C)C(=O)c1ccc(NC(=O)c2ccccc2-c2ccccc2)cc1`, -15.1% (inactive).
With `CCN1CCN(c2ccc(S(=O)(=O)N3CCCCC3)cc2NC(=O)Cc2c(Cl)cccc2Cl)CC1`, the inhibition was 24.2% (inactive).
Take `Cc1ccc(-n2c(SCC(=O)NCCC3=CCCCC3)nc3n[nH]c(C)c3c2=N)cc1Cl`: the inhibition is -27.4% (inactive).
Consider `CCCNC(=O)N1CCC(c2ccc3c(c2)OCO3)CC1`, for which the inhibition was -7.97% (inactive).
As for `O=C(NCCN1CCOCC1)c1ccc(/C=C2\Sc3ccccc3N(Cc3ccc(F)cc3)C2=O)cc1`, the inhibition is 0.94% (inactive).
With `CCC1CCCCN1CCCNC(=O)c1cc2c(Cl)nc3ccccc3c2s1` (configuration not stated) the figure was 43.6% (active).
Take `O=C(Cn1ccc2cc(S(=O)(=O)N3CCCC3)ccc21)NCc1ccccc1`: the inhibition is -16.4% (inactive).
Consider `CCc1c(C)c2ccc(OC3CCCCC3=O)cc2oc1=O` (configuration not stated), for which the inhibition is -19.1% (inactive).
With `C#CCOCCOCCOCCNc1nc(N2CCN(C(=O)[C@H](CCC(=O)O)n3cc(C(N)CO)nn3)CC2)nc(N2CCN(C(=O)[C@H](Cc3ccc(O)cc3)n3cc(C(N)[C@H](C)CC)nn3)CC2)n1` (some centres not stated) the figure was 6.75% (inactive).
As for `Cc1ccn(CCC(=O)N2c3ccccc3CC2C)n1` (configuration not stated), the inhibition was -9.3% (inactive).
With `CC(=O)c1cc(CN2CCC(n3nccc3NC(=O)c3ccccc3Cl)CC2)cs1` the figure was -5.43% (inactive); with `O=S1(=O)N=C(N(CCO)/N=C/c2ccccc2F)c2ccccc21`, -16.3% (inactive).

In general, inhibition refers to the drop in the measured response relative to a control, in per cent.
